High-throughput results: PubChem BioAssay, The Scripps Research Institute Molecular Screening Center
M1 ag parental: M1 agonist counterscreen hit in parental CHO-K1 cells | 0.48% of 360,000 active | AID 602248 | Fluo-8 calcium fluorescence; scaled to maximal ATP response, vehicle zero | activation, % at 3 µM; in the data active = activation above about 15%;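 also: untransfected CHO-K1 host cells lacking M1 receptor as counterscreen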
CHO-K1 Ca antag: nonselective inhibitor or artifact in parental CHO-K1 cells. ATP-induced calcium, Fluo-8 fluorescence. inhibition, % at 3 µM. 0.6% of 360,000 active. AID 602250;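 active = inhibition above a per-plate cutoff, the plate's mean sample inhibition plus 3 SD, cut at about 24% in these data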;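 also: 0% = DMSO plus EC80 ATP and 100% = DMSO alone without ATP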
M1 PAM: potentiates human M1 receptor response to acetylcholine; CHO-K1 hM1, Fluo-8 calcium fluorescence, ACh EC20; 0% = ACh EC20, 100% = maximal ACh; activation, % at 3 µM; 0.088% of 360,000 active; in the data active = activation above about 19%, passing the limit was not always enough
Target sequence (P11229 whole entry, looked up): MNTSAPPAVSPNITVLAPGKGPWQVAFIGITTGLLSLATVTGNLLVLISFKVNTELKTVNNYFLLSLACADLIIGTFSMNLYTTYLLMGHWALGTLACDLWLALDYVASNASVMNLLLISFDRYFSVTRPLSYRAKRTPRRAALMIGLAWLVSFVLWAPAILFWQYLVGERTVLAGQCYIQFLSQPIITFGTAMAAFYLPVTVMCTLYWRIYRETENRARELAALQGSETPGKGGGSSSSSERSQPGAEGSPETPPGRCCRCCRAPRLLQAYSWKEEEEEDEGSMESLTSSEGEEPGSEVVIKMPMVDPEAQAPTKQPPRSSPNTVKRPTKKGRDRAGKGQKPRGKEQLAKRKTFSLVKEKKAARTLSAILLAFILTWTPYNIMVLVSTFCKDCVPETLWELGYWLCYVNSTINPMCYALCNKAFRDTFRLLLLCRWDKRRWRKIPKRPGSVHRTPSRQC
M1 antag: human CHRM1 antagonism | CHO-K1 hM1, Fluo-8 calcium fluorescence, ACh EC80 antagonist | inhibition, % at 3 µM | 1.3% of 360,000 active | AID 588852;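 active = percent inhibition above its own plate's cutoff, namely the mean of that plate's compound wells plus 3 SD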;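 also: peak over basal fluorescence ratio during 140 s after agonist addition; 0% = ACh EC80 plus DMSO and 100% = DMSO alone without agonist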
M1 PAM parental: nonselective activator or artifact in parental CHO-K1 calcium assay | AID 602247 | ATP EC20, Fluo-8 calcium fluorescence; 0% at ATP EC20, 100% at ATP max | activation, % at 3 µM | 0.02% of 360,000 active;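 active = activation above the run cutoff, the mean activation of all test compounds plus 3 SD, cut at about 40% in these data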;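 also: peak over basal fluorescence ratio in a 140 s read after ATP addition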
M1 ag: agonists of human M1 muscarinic receptor. activation, % at 3 µM. 0.33% of 360,000 active. AID 588814. P11229. CHO-K1 hM1, Fluo-8 calcium fluorescence, agonist mode; 0% DMSO, 100% acetylcholine EC100;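 active = activation above the run's mean compound activation plus 3 SD, cut at about 16% in these data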;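 also: peak over basal fluorescence ratio within a 140 s kinetic read after compound addition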
Numbers without * were called inactive. Hits are enriched below; roughly 2.4% of the tested compounds scored in any of these assays.

SMILES	M1 ag parental	CHO-K1 Ca antag	M1 PAM	M1 antag	M1 PAM parental	M1 ag
CCOC(=O)C1(Cc2ccccc2)CCN(Cc2cn(CC(=O)OC)c3ccccc23)CC1	1	-12	4	-5	23	-6
S=c1[nH]nc(CSCCOc2ccc(Cl)cc2Cl)o1	6	-2	-4	17	4	-2
O=C1CCC(=O)c2ccc3c4c(ccc1c24)CC3	0	-5	2	-9	3	-6
O=C(O)c1cccc(CN2C(=O)c3ccccc3C2=O)c1	-1	11	11	-1	-11	1
COc1ccccc1NC(=O)CN1CCCCCC1	0	7	6	-7	-1	-10
CN(CCOC(=O)C1c2ccccc2Oc2ccccc21)C(C)(C)C	1	-12	-22	98*	16	-3
Nc1nc(CN2CCN(c3ccccc3F)CC2)nc(Nc2ccccc2)n1	0	31*	1	4	-3	1
S=C(NCCc1ccccc1)Nc1cccc2cnccc12	12	32*	-2	28	-23	1
OCC1(CC2CCCCO2)CCN(Cc2cccc(O)c2)CC1 (configuration not stated)	0	-7	10	-4	7	-3
CC(=O)c1ccc(NC(=O)CN2CCCC2)cc1	1	-1	6	-10	8	-4
Cc1ccc(S(=O)(=O)Nc2cccc(-c3ccc4nnc(C)n4n3)c2)s1	1	0	2	-5	15	-9
CC1CCN(CC(=O)N2CCCc3c2c(=O)oc2ccc(OCc4ccccc4)cc32)CC1	-1	-1	-23	49*	17	-6
C=CCNC(=O)c1c2c(nc3ccccc13)-c1ccccc1CC2	4	-4	-10	12	-1	2
Fc1ccc(NC(=S)NCCc2ccc(Cl)cc2)cc1	7	5	-8	10	11	-1
COc1cc2sc3ccc(C#CC4(O)CCCCC4)cc3c(=O)c2cc1OC	0	-8	-9	8	8	-10
CCCCn1nnnc1C(c1ccccc1)N1CCN(C/C=C/c2ccccc2)CC1 (configuration not stated)	0	-4	-26	53*	3	-7
COc1cc(C2SCC(=O)N2CCCN(C)C)cc(OC)c1OC (configuration not stated)	0	3	-9	29*	1	0
COc1ccc(C(CCNCc2ccc(OC(C)C)cc2)c2ccccc2OC)cc1 (configuration not stated)	18*	14	10	1	-4	3
O=C(c1ccccc1)c1sc(N2CCCCCC2)nc1-c1ccccc1	-1	-4	-17	7	3	-4
CCOc1ccccc1OC(=O)c1ccco1	0	27*	3	12	-6	-1
CCCCCCCCCCCCCCCC[n+]1ccc(/C=N/O)cc1	0	-16	-24	31*	32	-12
C=CCNC(=O)N1CCc2[nH]c3ccc(F)cc3c2C1	1	-6	-1	-11	14	24*
CCOC(=O)/C(CCC[N+](C)(CC)CC)=N\O	0	0	-26	91*	6	-12
Cc1ccc(CSCCNS(=O)(=O)c2ccccc2)cc1	0	13	1	-4	-9	-6
CN(C)CCNc1ccc(Cl)cc1[N+](=O)[O-]	1	2	-25	35*	8	-8
SMILES	M1 ag parental	CHO-K1 Ca antag	M1 PAM	M1 antag	M1 PAM parental	M1 ag
COc1ccc(CCNC(=O)c2ccc(CS(=O)(=O)c3ccc(C)cc3)o2)cc1OC	6	-9	-2	6	-19	2
O=C(CCCN1CCC(c2ccccc2)C1)c1ccc2c(c1)OCCO2 (configuration not stated)	2	-20	-26	35*	3	-8
O=C(Nc1ccc(OCCO)cc1)c1csc([C@@H]2O[C@H](CO)[C@H](O)[C@H](O)[C@H]2O)n1	2	11	9	-21	4	-3
CC(C)n1nc(C(=O)OCn2nnc3ccccc3c2=O)c2ccccc2c1=O	1	-7	3	1	14	-3
CN(CCc1ccccn1)C(=O)CCC1CCCN(C(=O)c2cccc(N(C)C)c2)C1 (configuration not stated)	1	-8	5	-8	5	-5
O=C(Cn1c2ccccc2c(=O)c2cc([N+](=O)[O-])ccc21)Nc1ccccc1Cl	15*	0	10	-4	21	-7
OC[C@@H]1CN(Cc2ccccc2)C[C@H](n2cnc3c(NC4CC4)ncnc32)O1	0	-3	14	-25	2	2
CN1CCN(C(=O)CN(C2CCCCC2)S(=O)(=O)c2ccc(Br)cc2)CC1	5	-9	-2	2	18	18*
COC(=O)c1cc(NC(=O)Nc2ccccc2)ccc1Cl	16*	12	-12	22	1	3
COc1cccc(CNc2nc(NCc3ccccc3)nc3ccsc23)c1	29*	21	-28	46*	-16	15
CCc1ccc(NC(=O)Nc2ccc3c(c2)N(C)C(=O)CS3)cc1	11	16	-23	28	6	1
CCCCc1nc2cc(C(=O)NCc3ccccn3)ccc2o1	0	4	0	8	-21	0
Cc1cccn2c(=O)nc(SCC(=O)N3CCC(Cc4ccccc4)CC3)nc12	3	2	-3	14	-12	20*
COc1ccc(CCNS(=O)(=O)c2ccc3c(c2)CCN3C(=O)CCC(=O)O)cc1OC	19*	5	7	-2	12	-5
CCCCCCCc1c(O)nc(SCCN(C)C)[nH]c1=O	0	-12	3	-3	12	-3
CC(Oc1ccccc1)C(=O)Nc1ccc(NC(=O)c2ccccc2)cc1 (configuration not stated)	0	17	0	15	-13	-1
O=C(Cc1csc(NC(=O)Nc2cccc(Cl)c2)n1)NC1CCCC1	16*	8	1	4	-3	6
CC1CCN(c2nc3ccc(C(=O)N4CCN(Cc5ccc6c(c5)OCO6)CC4)cc3s2)CC1	0	9	-17	29*	3	-11
CCCCCCn1c(CN2CCN(CCO)CC2)nc2c1c(=O)n(C)c(=O)n2C	0	24*	4	-9	-7	-5
O=C(OCC(=O)N1CCCCCC1)c1ccc(Cl)c(S(=O)(=O)N2CCCC2)c1	16*	17	-4	-2	-10	-6
CC(=O)OCCn1c2nc(=O)[nH]c(=O)c-2nc2cc(C)c(C)cc21	186*	38*	-27	38*	-12	202*
